{"source": "paper PMC13083723", "about": "(Patterns, 2026)", "note": "Among all 5,400 compounds or so, about 190 (3.5%) showed an effect of 50% or more. The full list was thinned out, with strong results kept by preference. Positions of bridges follow the written chain, without caps; N, C: chain ends. Non-standard residues stand in square brackets, D forms with d. Residues, ends and D or L forms follow the SMILES beside them. *: point of attachment. Heptanoyl(5-Me) = CCC(C)CCCC(=O)*; Dab = NCC[C@H](N)C(=O)O"}
{"tested_on": "Vero-E6", "test": "primary screen, phospholipidosis by LipidTOX staining; higher = more effect of the substance", "conditions": "10 µM", "method_in_brief": "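Single-concentration screen at 10 μM, with DMSO 0.1 v/v % and amiodarone 10 μM as controls. Read-out is LipidTOX Red phospholipid staining, which tolerates aldehyde fixation, in Vero-E6 cells.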", "units": {"result_ITMP": "%"}}
{"smiles": "Cc1noc(-c2ccc(-c3ccc(CC(=O)[O-])cc3)cc2)c1NC(=O)O[C@H](C)c1ccccc1", "result_ITMP": -0.34}
{"smiles": "C[C@]12C=CC(=O)C=C1CCC1C2[C@@H](O)C[C@@]2(C)C1CC[C@]2(O)C(=O)COP(=O)([O-])[O-]", "note": "(stereo partly shown)", "result_ITMP": -4.14}
{"smiles": "O=C(O)CCc1ccc(NCc2cccc(Oc3ccccc3)c2)cc1", "result_ITMP": -4.86}
{"smiles": "CN1[C@@H]2CC[C@H]1C[C@@H](OC(=O)C(O)c1ccccc1)C2", "note": "(stereo partly shown)", "result_ITMP": -3.26}
{"smiles": "CN(C)CCC=C1c2ccccc2C=Cc2ccccc21", "result_ITMP": 71.1}
{"smiles": "CC(=O)C1=C(O)[C@]2(C)C(=CC1=O)Oc1c(C(C)=O)c(O)c(C)c(O)c12", "result_ITMP": -3.21}
{"smiles": "CC(C)(C)[C@]1(O)C[C@@H]2OC(=O)C[C@@]23C(=O)O[C@@H]2OC(=O)[C@H](O)C213", "note": "(stereo partly shown)", "result_ITMP": -3.55}
{"smiles": "C[C@H](NC(=O)[C@@H](Cc1c[nH]c2ccccc12)NC(=O)[C@@H](N)Cc1cnc[nH]1)C(=O)N[C@@H](Cc1c[nH]c2ccccc12)C(=O)N[C@H](Cc1ccccc1)C(=O)N[C@@H](CCCCN)C(N)=O", "note": "(H-H[dW]AW[dF]K-NH2)", "result_ITMP": -2.53}
{"smiles": "O=C(O)Cc1ccc(OCc2ccccc2)c(Cl)c1", "result_ITMP": 2.22}
{"smiles": "Cc1ccc(Cl)c(Nc2ccccc2C(=O)[O-])c1Cl", "result_ITMP": -2.49}
{"smiles": "CC/C(=C(\\c1ccccc1)c1ccc(OCCN(C)C)cc1)c1ccccc1", "result_ITMP": 49.4}
{"smiles": "NC[C@@H]1O[C@H](O[C@H]2[C@@H](O)[C@H](O[C@@H]3[C@@H](O)[C@H](N)C[C@H](N)[C@H]3O[C@H]3O[C@H](CO)[C@@H](O)[C@H](O)[C@H]3N)O[C@@H]2CO)[C@H](N)[C@@H](O)[C@@H]1O", "result_ITMP": -1.27}
{"smiles": "O[C@@H]1CO[C@H]2[C@@H]1OC[C@@H]2O", "result_ITMP": -0.79}
{"smiles": "Cc1cccc(C)c1-n1c(=O)c2cnc(Nc3ccc(N4CCN(C)CC4)cc3)nc2n2c3ccccc3nc12", "result_ITMP": 81.7}
{"smiles": "C[C@@H](Oc1cc(-n2cnc3ccc(CN4CCN(C)CC4)cc32)sc1C(N)=O)c1ccccc1C(F)(F)F", "result_ITMP": 75.1}
{"smiles": "Clc1ccc2c(N3CCN(CCCN4CCN(c5ccnc6cc(Cl)ccc56)CC4)CC3)ccnc2c1", "result_ITMP": 6.97}
{"smiles": "Clc1ccccc1CNC[C@H]1CC[C@H](CNCc2ccccc2Cl)CC1", "result_ITMP": 111}
{"smiles": "COc1ccc(CCN)cc1OC", "result_ITMP": -4.61}
{"smiles": "COc1cccc(CCc2ccccc2OCC(CN(C)C)OC(=O)CCC(=O)O)c1", "note": "(stereo not shown)", "result_ITMP": 64.3}
{"smiles": "CCCN1C[C@@H](NS(=O)(=O)N(CC)CC)C[C@@H]2Cc3c(O)cccc3C[C@H]21", "result_ITMP": 0.96}
{"smiles": "CCCCCCCC(=O)N[C@H](CN1CCCC1)[C@H](O)c1ccc2c(c1)OCCO2", "result_ITMP": 51.9}
{"smiles": "Cc1ccc(Sc2ccccc2N2CCNCC2)c(C)c1", "result_ITMP": 57.3}
{"smiles": "C[C@@H](O[C@H]1OCCN(Cc2n[nH]c(=O)[nH]2)[C@H]1c1ccc(F)cc1)c1cc(C(F)(F)F)cc(C(F)(F)F)c1", "result_ITMP": 2.55}
{"smiles": "COC(=O)C1=C(C)NC(C)=C(C(=O)NCCCN2CCC(c3ccccc3)(c3ccccc3)CC2)C1c1ccc([N+](=O)[O-])cc1", "note": "(stereo not shown)", "result_ITMP": 60.6}
{"smiles": "CN1CCC[C@@H]1CCO[C@](C)(c1ccccc1)c1ccc(Cl)cc1", "result_ITMP": 90.6}
{"smiles": "COc1ccccc1N1CCN(CCCCNC(=O)c2ccc(-c3ccc(C(C)=O)cc3)cc2)CC1", "result_ITMP": 6.35}
{"smiles": "CC[C@]1(O)C[C@@H]2C[N@@](CCc3c([nH]c4ccccc34)[C@@](C(=O)OC)(c3cc4c(cc3OC)N(C=O)[C@H]3[C@@](O)(C(=O)OC)[C@H](OC(C)=O)[C@]5(CC)C=CCN6CC[C@]43[C@@H]65)C2)C1", "result_ITMP": 1.05}
{"smiles": "CC(O)COC[C@H]1OC2O[C@H]3[C@H](O)[C@@H](O)C(O[C@H]4[C@H](O)[C@@H](O)C(O[C@H]5[C@H](O)[C@@H](O)C(O[C@H]6[C@H](O)[C@@H](O)C(O[C@H]7[C@H](O)[C@@H](O)C(O[C@H]8[C@H](O)[C@@H](O)C(O[C@H]1[C@H](O)[C@H]2O)O[C@@H]8COCC(C)O)O[C@@H]7COCC(C)O)O[C@@H]6COCC(C)O)O[C@@H]5COCC(C)O)O[C@@H]4COCC(C)O)O[C@@H]3COCC(C)O", "note": "(stereo partly shown)", "result_ITMP": -3.69}
{"smiles": "CCS(=O)(=O)N1CCN(c2ccc(Nc3ncc(C(N)=O)c(NC4CC4)n3)cc2)CC1", "result_ITMP": 1.28}
{"smiles": "c1cc2c(cc1[C@H]1OC[C@H]3[C@@H]1CO[C@@H]3c1ccc3c(c1)OCO3)OCO2", "result_ITMP": -6.11}
{"smiles": "Cn1nnnc1SCC1=C(C(=O)[O-])N2C(=O)[C@@H](NC(=O)[C@H](O)c3ccccc3)[C@H]2SC1", "result_ITMP": -1.4}
{"smiles": "O=C([O-])c1ccccc1Nc1cc(Cl)ccc1C(=O)[O-]", "result_ITMP": -3.54}
{"smiles": "O=C(O)C[CH2][Ge](=[O])[O][Ge](=[O])[CH2]CC(=O)O", "result_ITMP": -3.6}
{"smiles": "CN(C)CC/C=C1\\c2ccccc2Sc2ccc(Cl)cc21", "result_ITMP": 51.1}
{"smiles": "CN(C)CC[C@@H](c1ccc(Cl)cc1)c1ccccn1", "note": "[R4A_0004036_001 / SPE_K39462424]", "result_ITMP": 22.6}
{"smiles": "C[C@H](N)Cn1ccc2cc(F)c(Cl)cc21", "result_ITMP": 50.7}
{"smiles": "c1ccc(CNc2ncnc3nc[nH]c23)cc1", "result_ITMP": -8.79}
{"smiles": "CCN(CC)CCO[C@H]1CC[C@@]2(C)C(=CC[C@@H]3[C@@H]2CC[C@]2(C)C(=O)CC[C@@H]32)C1", "result_ITMP": 61}
{"smiles": "O=S(=O)([O-])CCCS(=O)(=O)[O-]", "result_ITMP": -2.16}
{"smiles": "CC(=O)CC(=O)[O-]", "result_ITMP": 1.77}
{"smiles": "C[C@@H]1CC[C@@]2(OC1)O[C@H]1C[C@H]3[C@@H]4CC=C5C[C@@H](O[C@@H]6O[C@H](CO)[C@@H](O[C@@H]7O[C@@H](C)[C@H](O)[C@@H](O)[C@H]7O)[C@H](O)[C@H]6O[C@@H]6O[C@@H](C)[C@H](O)[C@@H](O)[C@H]6O)CC[C@]5(C)[C@H]4CC[C@]3(C)[C@H]1[C@@H]2C", "result_ITMP": 18.9}
{"smiles": "COc1cc2c(Nc3ccc(Br)cc3F)ncnc2cc1OCC1CCN(C)CC1", "result_ITMP": 105}
{"smiles": "CCC[C@@H]1CC2=CC(=O)CC[C@]2(C)[C@H]2CC[C@@]3(C)[C@@H](CC[C@@]3(O)CCC(=O)[O-])[C@H]12", "result_ITMP": -2.26}
{"smiles": "CO[C@H]1O[C@@H]2O[C@@]3(C)CC[C@H]4[C@H](C)CC[C@@H]([C@H]1C)[C@@]24OO3", "result_ITMP": -0.98}
{"smiles": "COC1/C=C\\OC2(C)Oc3c(C)c(O)c4c(O)c(cc([O-])c4c3C2=O)NC(=O)/C(C)=C\\C=C/C(C)C(O)C(C)C(O)C(C)C(OC(C)=O)C1C", "note": "(stereo not shown)", "result_ITMP": -0.32}
{"smiles": "N#CN/C(=N\\c1ccncc1)NCCCCCCOc1ccc(Cl)cc1", "result_ITMP": 0.38}
{"smiles": "NC(=O)OCCCc1ccccc1", "result_ITMP": -6.09}
{"smiles": "CN1[C@@H]2CC[C@H]1C[C@@H](OC(=O)N1Cc3ccccc3NC1=O)C2", "result_ITMP": -1.56}
{"smiles": "COc1ccc(CNCc2cccc3ccccc23)cc1", "result_ITMP": 11.4}
{"smiles": "C[C@]12CCC(=O)C=C1CC[C@@H]1[C@@H]2CC[C@@]2(C)[C@H]1CC[C@]2(C)O", "result_ITMP": 0.46}
{"smiles": "CC1(C)[C@@H]2CC[C@@]1(C)C(=O)C2", "note": "[R4A_0000828_001 / SPE_K15714472]", "result_ITMP": -1}
{"smiles": "C[C@]12CC[C@@H](O)C[C@@H]1CC[C@@H]1[C@@H]2CC[C@]2(C)C(c3ccccc3)=CC[C@@H]12", "result_ITMP": -2.07}
{"smiles": "C[N@+]12CCCC[C@@H]1CCC(=C(c1cccs1)c1cccs1)C2", "note": "(racemic)", "result_ITMP": -3.77}
{"smiles": "CCCCCCCCCCCCCCCC=O", "result_ITMP": -3.07}
{"smiles": "C/C=C(\\C(=C\\C)c1ccc(O)cc1)c1ccc(O)cc1", "result_ITMP": 0.7}
{"smiles": "O=C(O)c1ccc(CN2CCC(CN[C@@H]3C[C@H]3c3ccccc3)CC2)cc1", "result_ITMP": -1.25}
{"smiles": "C[C@]12CCC(=O)C=C1CC[C@@H]1[C@@H]2C(=O)C[C@]2(C)C(=O)CC[C@@H]12", "result_ITMP": -0.84}
{"smiles": "O=C([O-])CCC/C=C\\C[C@@H]1[C@@H](/C=C/[C@@H](O)COc2cccc(Cl)c2)[C@H](O)C[C@@H]1O", "note": "(racemic)", "result_ITMP": -1.06}
{"smiles": "C[C@]12C=CC(=O)C=C1CC[C@@H]1[C@@H]2CC[C@]2(C)OC(=O)CC[C@@H]12", "result_ITMP": -2.34}
{"smiles": "C[C@@]1(CO)[C@H](O)CC[C@@]2(C)[C@H]1CC[C@H]1C[C@@H]3C[C@@]12CC[C@]3(O)CO", "result_ITMP": 0.12}
{"smiles": "CN1CCN(CCCN2c3ccccc3Sc3ccc(Cl)cc32)CC1", "result_ITMP": 38.9}
{"smiles": "CCOC(=O)c1ccc(-n2cc(Cc3cnc(OCC)nc3)c(=O)nc2SCc2ccc(F)cc2)cc1", "result_ITMP": -1.15}
{"smiles": "C[C@@H](O)[C@H]1C(=O)N2C(C(=O)[O-])=C([C@H]3CCCO3)S[C@H]12", "result_ITMP": -1.64}
{"smiles": "Cc1ncc(NC(=O)c2ccc(CN3CCN(C)CC3)c(C(F)(F)F)c2)cc1Nc1nccc(-c2cccnc2)n1", "result_ITMP": 9.33}
{"smiles": "C#CC[C@H](c1nc2cc(Cl)ccc2c(=O)n1Nc1ccccc1)N(CCCN)C(=O)c1cccc(Cl)c1F", "result_ITMP": 68.4}
{"smiles": "Cc1ccc(CC2(O)CCN(CCOc3ccc(O)cc3)CC2)cc1", "result_ITMP": -3.85}
{"smiles": "CCC(C)CCCC(=O)N[C@@H](CCN)C(=O)N[C@H](C(=O)N[C@@H](CCN)C(=O)N[C@H]1CCNC(=O)[C@H]([C@@H](C)O)NC(=O)[C@H](CCN)NC(=O)[C@H](CCN)NC(=O)[C@H](CC(C)C)NC(=O)[C@@H](CC(C)C)NC(=O)[C@H](CCN)NC1=O)[C@@H](C)O", "note": "(stereo partly drawn) [R4A_0005175_001 / SPE_A18924964] ({Heptanoyl(5-Me)}-[Dab]T[Dab][Dab][Dab][dL]L[Dab][Dab]T; lactam 4-C)", "result_ITMP": -1.3}
{"smiles": "COc1cc2ncc(-c3ccccc3)nc2cc1OC", "result_ITMP": -10.1}
{"smiles": "NC(N)=NCCNS(=O)(=O)c1cccc2cnccc12", "result_ITMP": -3.17}
{"smiles": "NCCCC(O)(P(=O)([O-])O)P(=O)(O)O", "result_ITMP": 0.52}
{"smiles": "C=C1CC[C@H](O)C/C1=C/C=C1\\CCC[C@]2(C)[C@@H]([C@H](C)CCCC(C)(C)O)CC[C@@H]12", "result_ITMP": -0.38}
{"smiles": "CC(=O)C(=O)[O-]", "result_ITMP": -8.52}
{"smiles": "C=CCN.ClCC1CO1", "note": "(stereo not shown)", "result_ITMP": -4.42}
